Assay results taken from PubChem BioAssay (NCATS).
Inconclusive results are not listed. Activity calls are given as the source filed them. Calls follow the shape of the dose curve; as a rule, active = well fitted inhibition curve with a large enough effect; inconclusive = small, poorly fitted or top-dose-only effect; inactive = flat fitted curve, though single readings scatter.

Key:
[1] = qHTS profiling for inhibitors of Plasmodium falciparum proliferation (AID 504749);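 also: 0% = DMSO vehicle and full inhibition = artemisinin control; nearly all actives have a fitted effect of over 60% in size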; conditions: P. falciparum in erythrocytes, SYBR Green DNA, 72 h, at 28.7 µM (top of the series)
Outline: (§1)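 P. falciparum-infected erythrocytes (0.3% parasitemia, 2.5% hematocrit) incubated with compound 72 h at 37 C, 5% CO2. Parasite DNA detected by SYBR Green after lysis, overnight at room temperature; normalised to 0.29 uM artemisinin and DMSO.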

[2] = system: 3D7; assay: as above; conditions: P. falciparum in erythrocytes, SYBR Green DNA, 72 h; series mostly up to 28.7 µM
Outline: as §1

[3] = system: 7G8; assay: as above; conditions: P. falciparum in erythrocytes, SYBR Green DNA, 72 h; series mostly up to 28.7 µM
Outline: as §1

[4] = system: AA1029; assay: as above; conditions: P. falciparum in erythrocytes, SYBR Green DNA, 72 h; series mostly up to 28.7 µM
Outline: as §1

[5] = system: AS120; assay: as above; conditions: P. falciparum in erythrocytes, SYBR Green DNA, 72 h; series mostly up to 28.7 µM
Outline: as §1

[6] = system: ATS189; assay: as above; conditions: P. falciparum in erythrocytes, SYBR Green DNA, 72 h; series mostly up to 28.7 µM
Outline: as §1

[7] = system: ATS95; assay: as above; conditions: P. falciparum in erythrocytes, SYBR Green DNA, 72 h; series mostly up to 28.7 µM
Outline: as §1

[8] = system: C2A; assay: as above; conditions: P. falciparum in erythrocytes, SYBR Green DNA, 72 h; series mostly up to 28.7 µM
Outline: as §1

[9] = system: CP185; assay: as above; conditions: P. falciparum in erythrocytes, SYBR Green DNA, 72 h; series mostly up to 28.7 µM
Outline: as §1

[10] = system: CP191; assay: as above; conditions: P. falciparum in erythrocytes, SYBR Green DNA, 72 h; series mostly up to 28.7 µM
Outline: as §1

[11] = system: CP192; assay: as above; conditions: P. falciparum in erythrocytes, SYBR Green DNA, 72 h; series mostly up to 28.7 µM
Outline: as §1

[12] = system: CP194; assay: as above; conditions: P. falciparum in erythrocytes, SYBR Green DNA, 72 h; series mostly up to 28.7 µM
Outline: as §1

[13] = system: CP201; assay: as above; conditions: P. falciparum in erythrocytes, SYBR Green DNA, 72 h; series mostly up to 28.7 µM
Outline: as §1

[14] = system: CP203; assay: as above; conditions: P. falciparum in erythrocytes, SYBR Green DNA, 72 h; series mostly up to 28.7 µM
Outline: as §1

[15] = system: CP211; assay: as above; conditions: P. falciparum in erythrocytes, SYBR Green DNA, 72 h; series mostly up to 28.7 µM
Outline: as §1

[16] = system: CP215; assay: as above; conditions: P. falciparum in erythrocytes, SYBR Green DNA, 72 h; series mostly up to 28.7 µM
Outline: as §1

[17] = system: CP217; assay: as above; conditions: P. falciparum in erythrocytes, SYBR Green DNA, 72 h; series mostly up to 28.7 µM
Outline: as §1

[18] = system: CP237; assay: as above; conditions: P. falciparum in erythrocytes, SYBR Green DNA, 72 h; series mostly up to 28.7 µM
Outline: as §1

[19] = system: CP238; assay: as above; conditions: P. falciparum in erythrocytes, SYBR Green DNA, 72 h; series mostly up to 28.7 µM
Outline: as §1

[20] = system: CP247; assay: as above; conditions: P. falciparum in erythrocytes, SYBR Green DNA, 72 h; series mostly up to 28.7 µM
Outline: as §1

O=C(O)COc1ccc(CCNS(=O)(=O)c2ccccc2)s1
inactive: activity, negative = inhibition ([1]; parasite line A) 12.4% | activity, negative = inhibition ([1]; parasite line B) -10.1% | Potency [2] | Potency [3] | Potency [4] | Potency [5] | Potency [6] | Potency [7] | Potency [8] | Potency [9] | Potency [10] | Potency [11] | Potency [12] | Potency [13] | Potency [14] | Potency [15] | Potency [16] | Potency [17] | Potency [18] | Potency [19] | Potency [20]

CC(C)Cc1ccc([C@@H](C)C(=O)NS(C)(=O)=O)cc1
inactive: activity, negative = inhibition ([1]; parasite line A) 3.44% | activity, negative = inhibition ([1]; parasite line B) -5.62% | Potency [2] | Potency [3] | Potency [4] | Potency [5] | Potency [6] | Potency [7] | Potency [8] | Potency [9] | Potency [10] | Potency [11] | Potency [12] | Potency [13] | Potency [14] | Potency [15] | Potency [16] | Potency [17] | Potency [18] | Potency [19] | Potency [20]

CC/C(=C(/CC)c1ccc(OP(=O)(O)O)cc1)c1ccc(OP(=O)(O)O)cc1
inactive: activity, negative = inhibition ([1]; parasite line A) 13.6% | activity, negative = inhibition ([1]; parasite line B) -2.71% | Potency [2] | Potency [3] | Potency [4] | Potency [5] | Potency [6] | Potency [7] | Potency [8] | Potency [9] | Potency [10] | Potency [11] | Potency [12] | Potency [13] | Potency [14] | Potency [15] | Potency [16] | Potency [17] | Potency [18] | Potency [19] | Potency [20]

ClC(Cl)Cl
inactive: activity, negative = inhibition ([1]; parasite line A) 5.74% | activity, negative = inhibition ([1]; parasite line B) 10.9% | Potency [2] | Potency [3] | Potency [4] | Potency [5] | Potency [6] | Potency [7] | Potency [8] | Potency [9] | Potency [10] | Potency [11] | Potency [12] | Potency [13] | Potency [14] | Potency [15] | Potency [16] | Potency [17] | Potency [18] | Potency [19] | Potency [20]

CC(=O)N[C@@H]1C(O[C@H]2O[C@H](C(=O)O)C(O)[C@H](O)[C@H]2O)[C@H](O)[C@@H](CO)O[C@H]1O[C@@H]1C(C(=O)O)O[C@@H](O[C@H]2[C@H](O)[C@@H](CO)OC(O)[C@@H]2NC(C)=O)[C@H](O)[C@H]1O (stereo partly specified)
inactive: activity, negative = inhibition ([1]; parasite line A) 0.279% | activity, negative = inhibition ([1]; parasite line B) 2.2% | Potency [2] | Potency [3] | Potency [4] | Potency [5] | Potency [6] | Potency [7] | Potency [8] | Potency [9] | Potency [10] | Potency [11] | Potency [12] | Potency [13] | Potency [14] | Potency [15] | Potency [16] | Potency [17] | Potency [18] | Potency [19] | Potency [20]

CCOC(C)OCC
inactive: activity, negative = inhibition ([1]; parasite line A) -1.66% | activity, negative = inhibition ([1]; parasite line B) -9.74% | Potency [2] | Potency [3] | Potency [4] | Potency [5] | Potency [6] | Potency [7] | Potency [8] | Potency [9] | Potency [10] | Potency [11] | Potency [12] | Potency [13] | Potency [14] | Potency [15] | Potency [16] | Potency [17] | Potency [18] | Potency [19] | Potency [20]

O=c1[nH]c(=O)n([C@H]2C[C@H](O)[C@@H](CO)O2)cc1/C=C/Br
inactive: activity, negative = inhibition ([1]; parasite line A) 6.74% | activity, negative = inhibition ([1]; parasite line B) -10.9% | Potency [2] | Potency [3] | Potency [4] | Potency [5] | Potency [6] | Potency [7] | Potency [8] | Potency [9] | Potency [10] | Potency [11] | Potency [12] | Potency [13] | Potency [14] | Potency [15] | Potency [16] | Potency [17] | Potency [18] | Potency [19] | Potency [20]

NCCO/C=C/[C@H](N)C(=O)O
inactive: activity, negative = inhibition ([1]; parasite line A) 6.56% | activity, negative = inhibition ([1]; parasite line B) 15.6% | Potency [2] | Potency [3] | Potency [4] | Potency [5] | Potency [6] | Potency [7] | Potency [8] | Potency [9] | Potency [10] | Potency [11] | Potency [12] | Potency [13] | Potency [14] | Potency [15] | Potency [16] | Potency [17] | Potency [18] | Potency [19] | Potency [20]

CCC(Cc1c(I)cc(I)c(O)c1I)C(=O)O (stereo unspecified)
inactive: activity, negative = inhibition ([1]; parasite line A) 0.0242% | activity, negative = inhibition ([1]; parasite line B) -1.87% | Potency [2] | Potency [3] | Potency [4] | Potency [5] | Potency [6] | Potency [7] | Potency [8] | Potency [9] | Potency [10] | Potency [11] | Potency [12] | Potency [13] | Potency [14] | Potency [15] | Potency [16] | Potency [17] | Potency [18] | Potency [19] | Potency [20]

NC(=O)[C@H]1O[C@@H](O)[C@H](O)[C@@H](O)[C@@H]1O
inactive: activity, negative = inhibition ([1]; parasite line A) 12.1% | activity, negative = inhibition ([1]; parasite line B) 13.4% | Potency [2] | Potency [3] | Potency [4] | Potency [5] | Potency [6] | Potency [7] | Potency [8] | Potency [9] | Potency [10] | Potency [11] | Potency [12] | Potency [13] | Potency [14] | Potency [15] | Potency [16] | Potency [17] | Potency [18] | Potency [19] | Potency [20]

O[C@@H]([C@H](O)[C@H](O)CBr)[C@H](O)CBr
inactive: activity, negative = inhibition ([1]; parasite line A) -11.7% | activity, negative = inhibition ([1]; parasite line B) 1.51% | Potency [2] | Potency [3] | Potency [4] | Potency [5] | Potency [6] | Potency [7] | Potency [8] | Potency [9] | Potency [10] | Potency [11] | Potency [12] | Potency [13] | Potency [14] | Potency [15] | Potency [16] | Potency [17] | Potency [18] | Potency [19] | Potency [20]
